Rows were chosen to be rich in hits. Some 3.4% of all compounds tested hit in one or more screens of this group.
TEAD-YAP inh = TEAD-YAP interaction inhibition. HEK-TIYL cells, TEAD-Gal4/YAP UAS-luciferase luminescence. inhibition, % at 9.12 µM. actives 1.4% (n = 640,000); in the data active means inhibition above about 32%
FBW7 activator = human FBW7 E3 ligase activation, primary screen | Q969H0 | AlphaScreen FBW7–phospho-cyclin E peptide binding, activator screen | normalized activity (activation), % at 26.1 µM | actives 0.13% (n = 650,000); in the data active means normalized activity above about 1.9%;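 further: purified mutant Fbw7 with reduced substrate affinity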
GPR151 activ = activators of human GPR151 | Q8TDV0 | PathHunter beta-arrestin GPR151 cells, luminescence | activation, % at 11.2 µM | actives 1% (n = 650,000) | AID 1508602; in the data active means activation above about 4.9%
Target sequence (Q8TDV0 whole entry, looked up): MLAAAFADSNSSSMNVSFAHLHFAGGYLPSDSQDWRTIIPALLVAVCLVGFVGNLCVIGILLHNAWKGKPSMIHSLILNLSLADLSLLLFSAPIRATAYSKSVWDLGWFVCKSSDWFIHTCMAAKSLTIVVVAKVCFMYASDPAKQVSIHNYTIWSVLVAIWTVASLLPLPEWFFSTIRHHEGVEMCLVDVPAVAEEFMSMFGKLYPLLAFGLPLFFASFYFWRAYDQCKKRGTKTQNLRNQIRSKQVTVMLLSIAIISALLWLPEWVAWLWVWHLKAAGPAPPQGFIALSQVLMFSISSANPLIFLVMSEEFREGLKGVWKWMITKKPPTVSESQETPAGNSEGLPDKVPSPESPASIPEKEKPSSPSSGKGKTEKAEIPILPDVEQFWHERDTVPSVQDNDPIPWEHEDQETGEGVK
MITF primary = blocks human microphthalmia-associated transcription factor; AlphaScreen MITF homodimerization, bead proximity signal; inhibition, % at 2.6 µM; actives 0.91% (n = 650,000); AID 1259374; in the data active means inhibition above about 50%
GPR151 conf act = human GPR151 activation, confirmation screen. shares compounds with GPR151 activ. GPR151 PathHunter beta-arrestin cells, luminescence, 90 min; % of EA-reagent control over plate median. activation, % at 11.2 µM. 6,700 tested, under 10 active;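 active means mean percent activation across replicates above the confirmation screen cutoff of 4.91%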
GPR119 counter = GPR119 activation, counter-screen for GPR151 activators | shares compounds with GPR151 activ | GPR119 PathHunter beta-arrestin cells, luminescence, 90 min; 0 = compound-well median, 100 = enzyme-acceptor control | activation, % at 11.2 µM | actives 0.3% (n = 6,700) | AID 1508611;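 active means mean percent activation in the counterscreen above 29.09%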;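 further: counterscreen on off-target GPR119 to flag nonselective hits from the GPR151 activator screen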
Of the large screens only hits and unclear results are named; the others gave an inactive call (follow-up assays come after a bar, where shown).

O=[N+]([O-])c1cccc(CNc2cccc(F)c2)c1	GPR151 activ 11 | GPR151 conf act inactive | GPR119 counter inactive
COc1ccccc1NC(=O)CC(C(=O)O)N(C)C (stereo unspecified)	none
O=C(NCSc1ncccn1)c1ccccc1	GPR151 activ 7.6 | GPR151 conf act inactive | GPR119 counter inactive
O=C(N/N=C/c1cccc(F)c1)C12CC3CC(CC(C3)C1)C2	none
OCCC1CN(Cc2ccncc2)CCN1Cc1ccccc1F (stereo unspecified)	GPR151 activ 6.6 | GPR151 conf act inactive | GPR119 counter inactive
O=C1N[C@@H](COCc2ccccc2)C(=O)N2CCN(C(=O)c3cc(F)c(F)cc3F)C[C@H]12	none
COC(=O)[C@@H]1CC[C@H](C)[C@@H](c2ccc(C)cc2)N1C(=O)c1ccc(/C=N/OC[C@@H](O)[C@H]2O[C@@H]3OC(C)(C)O[C@@H]3[C@H]2O)cc1	GPR151 activ 6.7 (no result: TEAD-YAP inh) | GPR151 conf act inactive | GPR119 counter inactive
CCOC(=O)c1c(N)c(C#N)cn1-c1ccccc1	GPR151 activ 8.6 | GPR151 conf act inactive | GPR119 counter inactive
CC(C)(C)n1nnnc1C(c1cccnc1)N1CCN(c2ccccc2F)CC1 (stereo unspecified)	GPR151 activ 8.4 | GPR151 conf act inactive | GPR119 counter inactive
CCN1CCN(Cc2ccc(OC)c3ccccc23)CC1	none
CC(Sc1nc2c(c(=O)n(C)c(=O)n2C)n1Cc1ccc(Cl)cc1Cl)C(=O)O (stereo unspecified)	none
CCn1c(=NC(=O)c2ccco2)sc2cccc(F)c21	none
CCc1sc(C(=O)NCc2ccccc2OC)cc1C	GPR151 activ 5.5 | GPR151 conf act inactive | GPR119 counter inactive
CN1CCN(CC(=O)Nc2c(C(=O)C3CC3)oc3ccccc23)CC1	none
Nc1c(C(=O)Nc2ccc3c(c2)OCCO3)sc2nc(-c3cccs3)ccc12	GPR151 activ 6.3 | GPR151 conf act inactive | GPR119 counter inactive
CCOc1ccc(-n2c(SCC(=O)Nc3ccccc3)nnc2-c2ccncc2)cc1	none
CC(C)N(CCNC(=O)c1ccc2nc(Nc3ncccn3)sc2c1)C(C)C	none
CC(=O)c1cccc(NC(=O)COc2c(C)cccc2C)c1	GPR151 activ 5.2 | GPR151 conf act inactive | GPR119 counter inactive
CN1C(=O)/C(=C2\SC(=S)N(CC(=O)O)C2=O)c2ccccc21	none
COc1ccc(N2CCN(C(=O)CN3CCN(c4cc(Cl)ccc4C)CC3)CC2)cc1	GPR151 activ 7.2 | GPR151 conf act inactive | GPR119 counter inactive
CCOc1cc(C2C(C(=O)OC)=CN(CCOC)C=C2C(=O)OC)cc([N+](=O)[O-])c1O	GPR151 activ 6.0 | GPR151 conf act inactive | GPR119 counter inactive
c1cc(CNc2ccn3ncc(-c4ccc5c(c4)OCO5)c3n2)ccn1	none
COc1ccc(/C=N/NC(=O)c2ccccc2O)cc1O	none
O=C1C2C(C(=O)N1Cc1cccnc1)C1C=CC2C12CC2 (stereo unspecified)	none
CCC(=O)NCCSc1ncc(-c2ccccc2)[nH]1	GPR151 activ 5.2 | GPR151 conf act inactive | GPR119 counter inactive
COc1ccc(CCN(C)C2CCCN(Cc3ccncc3)C2)cc1OC (stereo unspecified)	GPR151 activ 9.1 | GPR151 conf act inactive | GPR119 counter inactive
Cc1ccc(S(=O)(=O)NCCCOC(C)C)cc1	GPR151 activ 5.0 | GPR151 conf act inactive | GPR119 counter inactive
Cn1c(=O)c2c(SCCN3CCCC3)nc(C3CCCC3)nc2n(C)c1=O	none
COc1ccc(/C=N/NC(=O)COc2ccc(Cl)cc2Cl)cc1O	GPR151 activ 9.4 | GPR151 conf act inactive | GPR119 counter inactive
COC(=O)C1=C(C)Nc2nnnn2C1c1cccc(O)c1 (stereo unspecified)	none
CC(C)[C@@H](Cn1nc(-c2ccc(F)c(F)c2)ccc1=O)NC(=O)c1ccc(=O)[nH]n1	GPR151 activ 9.0 | GPR151 conf act inactive | GPR119 counter inactive
CCOC(=O)C1=C(C)Nc2nnnn2C1c1cccc(O)c1 (stereo unspecified)	GPR151 activ 13 | GPR151 conf act inactive | GPR119 counter inactive
Cc1cc2c(cc3c(=O)n(CCCC#N)nc(C)n32)o1	none
CC1CCC2(CC1)NC(=O)N(CC(=O)NC(=O)NCc1ccccc1)C2=O (stereo unspecified)	GPR151 activ 5.5 | GPR151 conf act inactive | GPR119 counter inactive
CN(C)c1ncc(CN2CCN(CCc3ccccc3)C(CCO)C2)s1 (stereo unspecified)	GPR151 activ 9.8 | GPR151 conf act inactive | GPR119 counter inactive
COc1cc(/C=N/NC(=O)c2cc(Br)ccc2OC(C)C)ccc1O	none
CCCNc1cc(C)nc(Nc2ccccc2)n1	GPR151 activ 14 | GPR151 conf act inactive | GPR119 counter inactive
O=C(CN1CC(=O)N2CCCC2C1=O)NCc1cccc(Cl)c1 (stereo unspecified)	GPR151 activ 10 | GPR151 conf act inactive | GPR119 counter inactive
CC1(C)CC(=O)c2c(oc3c(Cl)cc(NS(=O)(=O)c4ccccc4)cc23)C1	none
O=C(NCC(c1cccs1)S(=O)(=O)c1ccccc1)c1ccc(F)cc1 (stereo unspecified)	none
COc1cc(C=O)ccc1OCC(=O)Nc1ccccc1C(=O)c1ccccc1	GPR151 activ 5.8 | GPR151 conf act inactive | GPR119 counter inactive
COc1cccc(/C=N\NC(=O)c2cc(C(C)(C)C)[nH]n2)c1O	TEAD-YAP inh 69, GPR151 activ 5.8 | GPR151 conf act inactive | GPR119 counter inactive
CCOc1ccc(S(=O)(=O)N2CCN(c3ccccc3OC)CC2)c2ccccc12	none
CC(c1ccccc1)C1CC(=O)N(Cc2ccccc2)C1=O (stereo unspecified)	GPR151 activ 21.8 | GPR151 conf act inactive | GPR119 counter inactive
CCN(CC)CCN1C(=O)c2ccccc2NC1c1ccc2c(c1)OCO2 (stereo unspecified)	GPR151 activ 5.3 | GPR151 conf act inactive | GPR119 counter inactive
O=C(OCN1C(=O)c2ccccc2C1=O)C1CCCCC1	GPR151 activ 6.1 | GPR151 conf act inactive | GPR119 counter inactive
CCOC(=O)/C(N=Nc1ccc([N+](=O)[O-])cc1)=C(\O)CCl	none
COCCCN1C(=O)/C(=C/c2ccc(C)cc2)SC1=S	none
Cc1ccc(-c2nc(CSCC(=O)N3CCOCC3)c(C)o2)cc1	GPR151 activ 5.0 | GPR151 conf act inactive | GPR119 counter inactive
CC1CCCCN1Cc1ccc(C(=O)NCc2cnc3ccccc3c2)c(=O)[nH]1 (stereo unspecified)	GPR151 activ 11 | GPR151 conf act inactive | GPR119 counter inactive
CCC(CC)CN1CCc2nnc(CCNC(=O)COc3ccccc3)n2CC1	GPR151 activ 5.1 | GPR151 conf act inactive | GPR119 counter inactive
CCCCOCC(O)CN1CCN(c2ccc([N+](=O)[O-])cc2)CC1 (stereo unspecified)	none
COc1ccccc1OCCn1cc(/C=C(\C#N)C(=O)NC2CC2)c2ccccc21	GPR151 activ 5.6 | GPR151 conf act inactive | GPR119 counter inactive

Compound activity: PubChem, The Scripps Research Institute Molecular Screening Center
